PABP1 MLLE inh – inhibitors of microRNA-mediated deadenylation, human PABP1 MLLE binding. GST-MLLE / FITC-PAM2 fluorescence polarization. 0.36% of 360,000 active. inhibition, % at 20 µM. P11940; in the data active means inhibition above about 35%, passing the limit was not always enough;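 further: plate controls were DMSO wells with GST-MLLE for no effect and wells lacking GST-MLLE protein for full effect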
eIF4H FP inh – inhibitors of RNA binding by human eIF4H. 0.94% of 290,000 active. eIF4H fluorescence polarization binding assay. inhibition, % at 35 µM. Q15056;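 further: calls also rest on retests at 20 µM and on dose response follow-up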
PERK inh – blocks human PERK kinase; Q9NZJ5; AID 1416; CHO PERK-DD fusion, SEAP luminescence translation reporter; 0.17% of 220,000 active; inhibition, % at 5.6 µM;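 active means inhibition above the mean inhibition of all tested compounds plus 3 SD, set separately per screening campaign, cut at about 2.9% in these data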;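 further: PERK kinase domain activated by AP20187 dimerizer at 100 nM; 0% = DMSO with dimerizer and 100% = rapamycin at 8.4 µM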
PABP FP inh – blocks human PABP binding to poly(A) RNA | 1% of 290,000 active | calls only at 35 µM | P11940 | fluorescence polarization;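 further: calls also rest on retests at 20 µM and on dose response follow-up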
eIF4E-4G inh – inhibitors of eIF4E and eIF4G interaction in translation initiation; P63073+Q04637; TR-FRET eIF4E-eIF4GI(517-606) binding, 2 h; inhibition, % at 21.7 µM; 0.37% of 220,000 active; AID 782;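 active means inhibition above about 30%, limit read from the data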;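 further: 0% = full FRET control wells and 100% = background wells lacking eIF4GI fragment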
The depositor's hits bear a star. Rows were chosen to be rich in hits. Some 1.6% of all compounds tested hit in one or more screens of this group. Unless noted, how the calls were made is not given here.

`O=C(CCc1n[nH]c(=O)[nH]c1=O)N/N=C/c1ccco1` gave PABP1 MLLE inh -1.1, eIF4H FP inh 77.4*, PERK inh 0.7, PABP FP inh active and eIF4E-4G inh 13.1.
Screening N=c1c(C(=O)NC2CCCCC2)cc2c(=O)n3ccccc3nc2n1Cc1ccco1 returned PABP1 MLLE inh -10.0, eIF4H FP inh 48.4 and PABP FP inh inactive.
For O=C(/C=C/c1ccco1)Nc1ccccc1C(=O)Nc1cccc(C(=O)O)c1 the results were PABP1 MLLE inh 3.7, eIF4H FP inh inconclusive, PERK inh 0.5, PABP FP inh active and eIF4E-4G inh 2.6.
COc1cc(-c2cc(=O)c3ccc(O)cc3o2)cc(OC)c1OC was read as PABP1 MLLE inh 45.5*.
For O=C(C/C=N/OCc1ccc(Cl)cc1Cl)c1ccccc1 the results were PABP1 MLLE inh -4.8, eIF4H FP inh -11.3, PERK inh 0.6, PABP FP inh inactive and eIF4E-4G inh -5.5.
Cn1c(=O)c2cc3c(nc2n(C)c1=O)CC(c1ccccc1)CC3=O (centres undefined) was read as PABP1 MLLE inh 14.1, eIF4H FP inh 1.2, PERK inh -0.8, PABP FP inh inactive and eIF4E-4G inh 9.4.
COCCN(C(=O)c1cccc(OC)c1)c1nnc(-c2ccncc2)s1 was read as PABP1 MLLE inh 0.7, eIF4H FP inh -3.5, PERK inh 0.0, PABP FP inh inactive and eIF4E-4G inh 12.4.
For Cc1cc(C(=O)N/N=C/c2ccc([N+](=O)[O-])o2)c(C)o1 the results were PABP1 MLLE inh 16.7, eIF4H FP inh 38.6, PERK inh -0.1, PABP FP inh inactive and eIF4E-4G inh 11.4.
`O=C1CCCC2=C1C(c1ccccn1)Nc1ccc(C(=O)c3ccccc3)cc1N2` (centres undefined) gave PABP1 MLLE inh 4.5, eIF4H FP inh -5.2, PERK inh -0.5, PABP FP inh inactive and eIF4E-4G inh -3.0.
`CN(C(=O)COC(=O)c1cn(-c2ccccc2)nc1-c1ccccc1)C1CCS(=O)(=O)C1` (centres undefined) gave PABP1 MLLE inh 8.8, eIF4H FP inh active, PERK inh 0.2, PABP FP inh inconclusive and eIF4E-4G inh -0.2.
Screening Cc1cc(C)c2c(c1)N[C@H](c1cccs1)[C@@H]1CCO[C@H]21 returned PABP1 MLLE inh -8.0, eIF4H FP inh -14.0, PERK inh 1.3, PABP FP inh inactive and eIF4E-4G inh 1.2.
For Cc1cc(-n2c(=O)c(C#N)cc3c(=O)n4ccccc4nc32)no1 the results were PABP1 MLLE inh 11.6, eIF4H FP inh 103.6*, PERK inh 0.2, PABP FP inh active and eIF4E-4G inh -19.1.
For O=C(/C=C/c1cccc([N+](=O)[O-])c1)NC(=S)Nc1ccc(CN2CCOCC2)cc1 the results were PABP1 MLLE inh 40.0*, eIF4H FP inh -6.8, PERK inh 0.8, PABP FP inh inactive and eIF4E-4G inh -2.5.
For c1ccc2c(c1)[nH]c1c3ccccc3sc21 the results were PABP1 MLLE inh 8.8, eIF4H FP inh -10.1, PERK inh 1.1, PABP FP inh inactive and eIF4E-4G inh 2.6.
Screening Fc1cccc(Cl)c1CSc1nnc(CNc2ccccc2)o1 returned PABP1 MLLE inh -7.5, eIF4H FP inh -9.2, PERK inh 1.2, PABP FP inh inactive and eIF4E-4G inh 2.6.
`O=C(CSc1ncccn1)NN=C1CCCCCC1` gave PABP1 MLLE inh 0.6, eIF4H FP inh 81.9*, PERK inh 0.8, PABP FP inh active and eIF4E-4G inh 2.9.
`O=C(O)CC(C(=O)O)c1ccc(OCCCCOc2ccc(C(CC(=O)O)C(=O)O)cc2)cc1` (centres undefined) gave PABP1 MLLE inh -6.6, eIF4H FP inh 100.6* and PABP FP inh active.
Screening O=C1OCc2cccc([N+](=O)[O-])c21 returned PABP1 MLLE inh 5.8, eIF4H FP inh 0.6, PERK inh 0.9, PABP FP inh inactive and eIF4E-4G inh 3.1.
`CC(C)[C@H](NS(=O)(=O)c1ccccc1)C(=O)Nc1ccccc1N1CCOCC1` gave PABP1 MLLE inh 2.4.
Screening Cc1cccc2c1NC1(CCCC1)CC2C (centres undefined) returned PABP1 MLLE inh -0.1, eIF4H FP inh -4.7, PERK inh 1.2, PABP FP inh inactive and eIF4E-4G inh 5.8.
Screening O=C(CN(C(=O)CNC(=O)c1cccs1)c1ccccc1)NC1CCCCC1 returned PABP1 MLLE inh 8.1, eIF4H FP inh -6.4 and PABP FP inh inactive.
For Cc1cccc(NC(=O)CSc2nnc(-c3ccco3)c(-c3ccco3)n2)c1 the results were PABP1 MLLE inh 28.5, eIF4H FP inh 89.4, PERK inh 0.5, PABP FP inh active and eIF4E-4G inh 11.5.
COc1cc(NC(=S)Nc2ccc(OC(F)F)cc2)cc(OC)c1 was read as PABP1 MLLE inh 41.0*, eIF4H FP inh -3.8, PERK inh 0.1, PABP FP inh inactive and eIF4E-4G inh 1.3.
For Cc1ccc(C(=O)CSc2ncn[nH]2)cc1 the results were PABP1 MLLE inh 14.2, eIF4H FP inh 8.0, PERK inh 0.9, PABP FP inh inactive and eIF4E-4G inh 26.3.
For Cn1nc(OCC(=O)O)cc1C(F)(F)F the results were PABP1 MLLE inh -3.4, eIF4H FP inh -4.9, PERK inh 3.0*, PABP FP inh inactive and eIF4E-4G inh -3.4.
For CCOC(=O)c1ccccc1NC(=O)Cn1cnc2c(nnn2-c2ccc(C)cc2)c1=O the results were PABP1 MLLE inh -7.6, eIF4H FP inh 4.9, PERK inh 0.2, PABP FP inh inactive and eIF4E-4G inh 50.3*.
Screening COc1ccc(C2CC(c3c(O)cc(C)oc3=O)=NCCS2)c(OC)c1 (centres undefined) returned PABP1 MLLE inh -29.9, eIF4H FP inh 73.8*, PERK inh -0.2, PABP FP inh active and eIF4E-4G inh 5.5.
For O=C(NC(=S)Nc1ccc(-c2ccccc2)cc1)c1ccccc1 the results were PABP1 MLLE inh 19.6.
`CCOCC(=O)Nc1c(C(=O)N2CCN(c3ncccn3)CC2)oc2ccccc12` gave PABP1 MLLE inh 9.5, eIF4H FP inh -6.0 and PABP FP inh inactive.
Screening Cc1cccc(NC(=O)c2cc(NC(=O)C3CCCCC3C(=O)O)ccc2N2CCCCC2)c1 (centres undefined) returned PABP1 MLLE inh 3.4, eIF4H FP inh -3.5, PERK inh 0.1, PABP FP inh inactive and eIF4E-4G inh 1.3.
CCN(CCNCC(O)COc1ccccc1C(C)C)c1cccc(C)c1 (centres undefined) was read as PABP1 MLLE inh -0.6, eIF4H FP inh -3.6 and PABP FP inh inactive.
For Cc1ccc(NC(=O)c2c3c(nc4ccccc24)CCC3)cc1 the results were PABP1 MLLE inh -40.2, eIF4H FP inh 0.3, PERK inh -0.1, PABP FP inh inactive and eIF4E-4G inh -6.2.
`C/C=C/c1ccc(OCCCCNCc2ccco2)c(OC)c1` gave PABP1 MLLE inh 0.7, eIF4H FP inh 8.0*, PERK inh -0.5, PABP FP inh active and eIF4E-4G inh 0.0.
Screening O=C(/C=C\c1ccco1)c1ccc(NC(=O)c2ccco2)cc1 returned PABP1 MLLE inh -1.4, eIF4H FP inh inconclusive, PERK inh 0.4, PABP FP inh active and eIF4E-4G inh 16.8.

Bioassay records: PubChem BioAssay, several laboratories
